Measured values as given in PubChem BioAssay.
Calls of active or inactive are those of the source.

Tests used:
Albumin (Bos taurus) = Albumin (Bos taurus) (UniProt P02769); assay: compounds binding labelled BSA control protein – biochemical, small-molecule microarray, Alexa647 label, 635/667 nm fluorescence, artefact control for SMM control protein annotation, profiling panel (AID 1118); conditions: BSA-A647 binding, fluorescence 635 nm, higher = more signal;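 note: score merges 667 nm emission intensity and signal-to-noise per printed compound spot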
[1] = probe aXIP binding to arrayed compounds – biochemical, NeuroSMM set, 635/667 nm fluorescence, primary screen (AID 1119); conditions: small-molecule microarray, higher = more signal, called active from +8 up or from −8 down;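 note: probe is the protein aXip251-270 applied at 1 µg/mL to compound-printed slides; binding of probe to printed compounds measured as 667 nm fluorescence plus signal to noise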
[2] = probe aNOTCH3 binding on compound microarray – biochemical, small-molecule microarray, 635/667 nm fluorescence, primary screen (AID 1120); conditions: higher = more signal;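 note: probe is a biotin-tagged antibody raised against NOTCH3 rather than NOTCH3 protein; score merges spot fluorescence near 667 nm with spot signal to noise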
[3] = probe aNOTCH2 binding on compound microarray – biochemical, small-molecule microarray, 635/667 nm fluorescence, primary screen (AID 1121); conditions: higher = more signal;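 note: score merges feature fluorescence read at 667 nm with its signal to noise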
[4] = target: Carbonic anhydrase 2 (Homo sapiens) (UniProt P00918); assay: compounds binding carbonic anhydrase 2 – biochemical, small-molecule microarray, Alexa647-labelled CAII, profiling panel (AID 1122); conditions: CAII-A647 binding fluorescence, higher = more signal
[5] = COS7 lysate on small-molecule microarray, probe aHis, 635 nm (AID 1123); conditions: COS7 cell lysate, fluorescence, higher = more signal;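 note: z-score combines 667nm fluorescence intensity with signal-to-noise per printed compound spot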
[6] = probe aLAP1 signal on lysate-treated microarray – cell lysate, small-molecule microarray, COS7 lysate, primary screen (AID 1124); conditions: probe aLAP1, fluorescence, higher = more signal;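 note: lysate comes from COS7 cells expressing LAP1 and is applied at 0.3 µg/mL; score merges spot fluorescence near 667 nm with signal-to-noise over triplicate slides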
Sam68 (KHDRBS1) = assay: compounds binding KHDRBS1 protein – biochemical, small-molecule microarray, 635 nm fluorescence, primary screen (AID 1125); conditions: higher = more signal;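 note: score merges 667 nm channel intensity with signal to noise over triplicate slides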
[7] = system: Chordin-like protein 2 (CHRDL2); assay: compounds binding chordin-like 2 – biochemical, small-molecule microarray, 635 nm fluorescence, primary screen (AID 1126); conditions: fluorescence 635 nm, higher = more signal;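 note: printed compound slides probed with Chrdl2 protein at 4 µg/mL for 1 h at 4 C; score merges 667 nm emission intensity with signal to noise over three replicate slides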
[8] = target: Concanavalin-A (Canavalia ensiformis) (UniProt P02866); assay: compounds binding concanavalin A lectin – biochemical, small-molecule microarray, Alexa647 label, 635 nm, artefact control for SMM control protein annotation, primary screen (AID 1127); conditions: ConA-A647 binding fluorescence, higher = more signal;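 note: z combines 667 nm emission intensity with signal-to-noise across three replicate slides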
[9] = compounds binding Alexa647 anti-His antibody – biochemical, small-molecule microarray, 635 nm fluorescence, artefact control for SMM control protein annotation, primary screen (AID 1128); conditions: higher = more signal;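 note: score merges feature fluorescence with signal-to-noise for each printed compound spot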
[10] = system: Human papillomavirus type 1a E7 protein (residues 1-88); assay: HPV1a E7 small-molecule binders, primary screen, biochemical, small-molecule microarray, residues 1-88, 635 nm (AID 1129); conditions: small-molecule microarray binding, fluorescence 635 nm; higher = more signal
[11] = target: Focal adhesion kinase 1 (Homo sapiens) (UniProt Q05397); assay: PTK2 protein binding on printed compound slides – biochemical, small-molecule microarray, 635/667 nm fluorescence, BSA, DTT, primary screen (AID 1130); conditions: 635 nm fluorescence, higher = more signal;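 note: composite of spot emission at 667 nm and signal to noise over triplicate slides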
[12] = system: Fibrinogen (Alexa647-labelled); assay: Alexa647-fibrinogen binding to printed small molecules – biochemical, small-molecule microarray, 635/667 nm fluorescence, artefact control for SMM control-protein annotation, profiling panel (AID 1131); conditions: fibrinogen-A647 binding fluorescence, higher = more signal;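 note: z-score merges 667 nm fluorescence with per-spot signal-to-noise over triplicate slides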
[13] = target: Follistatin (Homo sapiens) (UniProt P19883); assay: FST protein binding to printed compounds – biochemical, small-molecule microarray, 635/667 nm fluorescence, primary screen (AID 1132); conditions: 635 nm fluorescence, higher = more signal
[14] = target: Fibroblast growth factor 2 (Homo sapiens) (UniProt P09038); assay: basic fibroblast growth factor binding to printed compounds – biochemical, small-molecule microarray, 635/667 nm fluorescence, primary screen (AID 1133); conditions: FGF2, fluorescence 635/667, higher = more signal
[15] = JC-1 mitochondrial potential readout, lung cancer cells – cell-based, A549, JC-1 fluorescence, basal, 24 h, 100 nL, profiling panel (AID 1138); conditions: higher = more signal;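 note: A549 lung adenocarcinoma cells under basal conditions with no added stimulus; test concentration not given here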
Lefty1 = Lefty1 protein binding to printed compounds – biochemical, small-molecule microarray, 635/667 nm fluorescence, primary screen (AID 1139); conditions: fluorescence 635/667, higher = more signal
[16] = system: wheat germ agglutinin (Triticum aestivum), Alexa647-labelled; assay: Alexa647-WGA lectin binding to printed small molecules – biochemical, small-molecule microarray, 635/667 nm fluorescence, artefact control for SMM control-protein annotation, profiling panel (AID 1140); conditions: WGA-A647 binding, 635 nm fluorescence, higher = more signal;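 note: score merges 667 nm feature emission with signal to noise over triplicate slides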
[17] = target: Luciferin 4-monooxygenase (Photinus pyralis) (UniProt P08659); assay: inhibition of purified Photinus pyralis luciferase – biochemical, luminescence, purified enzyme, 2006 set, primary screen (AID 1141); conditions: purified firefly luciferase, SteadyGlo luminescence, 30 min; higher = more signal, called active from +8 up or from −8 down;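 note: cell-free assay with purified firefly luciferase at 100 ng per well in PBS; test concentration not given here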
Luciferin 4-monooxygenase (Photinus pyralis), sequence (P08659 whole entry, looked up): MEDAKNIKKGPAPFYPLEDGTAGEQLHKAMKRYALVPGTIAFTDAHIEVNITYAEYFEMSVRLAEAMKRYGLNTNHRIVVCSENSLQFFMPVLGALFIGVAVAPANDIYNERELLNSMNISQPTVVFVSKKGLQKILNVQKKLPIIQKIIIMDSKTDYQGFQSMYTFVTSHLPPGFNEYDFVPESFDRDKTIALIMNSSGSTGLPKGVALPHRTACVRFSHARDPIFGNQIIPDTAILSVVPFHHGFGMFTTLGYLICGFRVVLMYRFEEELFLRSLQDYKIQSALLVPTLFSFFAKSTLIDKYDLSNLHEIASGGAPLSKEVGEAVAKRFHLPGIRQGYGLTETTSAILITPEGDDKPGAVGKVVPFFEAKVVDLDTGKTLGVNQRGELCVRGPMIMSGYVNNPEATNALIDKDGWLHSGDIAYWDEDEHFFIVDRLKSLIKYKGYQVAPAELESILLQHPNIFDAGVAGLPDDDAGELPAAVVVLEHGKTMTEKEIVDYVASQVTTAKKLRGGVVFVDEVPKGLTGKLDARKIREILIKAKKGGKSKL

Concanavalin-A (Canavalia ensiformis), sequence (P02866 whole entry, looked up): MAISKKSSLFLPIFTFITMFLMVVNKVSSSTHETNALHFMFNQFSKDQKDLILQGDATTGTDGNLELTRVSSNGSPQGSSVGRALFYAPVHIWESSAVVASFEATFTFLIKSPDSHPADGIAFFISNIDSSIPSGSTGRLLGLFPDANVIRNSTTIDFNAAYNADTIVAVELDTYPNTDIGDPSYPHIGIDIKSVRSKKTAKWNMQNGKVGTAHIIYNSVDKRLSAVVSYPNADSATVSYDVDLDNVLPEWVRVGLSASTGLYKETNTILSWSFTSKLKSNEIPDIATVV
Focal adhesion kinase 1 (Homo sapiens), sequence (Q05397 whole entry, looked up): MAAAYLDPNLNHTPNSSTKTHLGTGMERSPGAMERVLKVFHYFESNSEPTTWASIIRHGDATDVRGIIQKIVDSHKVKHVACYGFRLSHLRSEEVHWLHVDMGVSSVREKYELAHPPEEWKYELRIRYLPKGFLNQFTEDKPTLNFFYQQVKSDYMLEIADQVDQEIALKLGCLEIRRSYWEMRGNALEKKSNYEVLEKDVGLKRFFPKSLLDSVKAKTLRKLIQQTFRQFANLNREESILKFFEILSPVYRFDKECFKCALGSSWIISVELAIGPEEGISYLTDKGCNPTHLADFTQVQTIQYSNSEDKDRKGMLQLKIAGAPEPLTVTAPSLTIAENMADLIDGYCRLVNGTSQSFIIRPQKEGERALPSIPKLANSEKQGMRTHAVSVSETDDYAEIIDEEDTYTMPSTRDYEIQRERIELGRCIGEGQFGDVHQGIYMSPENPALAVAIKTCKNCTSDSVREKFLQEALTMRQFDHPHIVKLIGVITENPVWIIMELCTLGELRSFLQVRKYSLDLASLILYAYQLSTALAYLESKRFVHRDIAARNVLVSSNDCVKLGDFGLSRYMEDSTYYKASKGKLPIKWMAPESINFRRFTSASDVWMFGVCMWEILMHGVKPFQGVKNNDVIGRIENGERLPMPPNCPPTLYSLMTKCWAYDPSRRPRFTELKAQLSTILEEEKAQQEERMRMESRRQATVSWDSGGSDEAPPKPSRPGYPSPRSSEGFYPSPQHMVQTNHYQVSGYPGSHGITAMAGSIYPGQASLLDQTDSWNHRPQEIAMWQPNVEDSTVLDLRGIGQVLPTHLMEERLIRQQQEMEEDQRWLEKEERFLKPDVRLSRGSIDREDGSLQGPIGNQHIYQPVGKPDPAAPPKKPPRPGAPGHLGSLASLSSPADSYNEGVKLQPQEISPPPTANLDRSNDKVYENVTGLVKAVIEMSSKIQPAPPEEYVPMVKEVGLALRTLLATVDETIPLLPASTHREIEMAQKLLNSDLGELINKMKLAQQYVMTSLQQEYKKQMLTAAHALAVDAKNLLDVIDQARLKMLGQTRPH
Fibroblast growth factor 2 (Homo sapiens), sequence (P09038 whole entry, looked up): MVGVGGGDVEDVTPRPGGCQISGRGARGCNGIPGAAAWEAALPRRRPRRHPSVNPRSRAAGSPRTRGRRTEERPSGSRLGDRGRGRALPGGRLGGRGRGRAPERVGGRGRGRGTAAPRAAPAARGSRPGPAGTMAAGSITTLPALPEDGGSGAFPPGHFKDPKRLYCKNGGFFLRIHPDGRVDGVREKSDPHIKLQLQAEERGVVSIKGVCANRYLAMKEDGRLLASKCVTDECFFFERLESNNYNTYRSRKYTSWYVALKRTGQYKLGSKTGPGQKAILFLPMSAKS
Follistatin (Homo sapiens), sequence (P19883 whole entry, looked up): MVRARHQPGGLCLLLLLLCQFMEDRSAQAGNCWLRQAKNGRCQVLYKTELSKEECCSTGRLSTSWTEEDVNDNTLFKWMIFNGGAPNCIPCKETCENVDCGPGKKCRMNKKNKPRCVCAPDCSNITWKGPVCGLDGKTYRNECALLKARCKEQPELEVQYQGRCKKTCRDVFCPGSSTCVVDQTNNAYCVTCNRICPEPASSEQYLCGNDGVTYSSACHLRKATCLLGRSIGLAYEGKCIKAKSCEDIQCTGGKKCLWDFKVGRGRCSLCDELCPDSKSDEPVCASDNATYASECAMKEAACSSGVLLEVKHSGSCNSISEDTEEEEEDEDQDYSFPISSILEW
Albumin (Bos taurus), sequence (P02769 whole entry, looked up): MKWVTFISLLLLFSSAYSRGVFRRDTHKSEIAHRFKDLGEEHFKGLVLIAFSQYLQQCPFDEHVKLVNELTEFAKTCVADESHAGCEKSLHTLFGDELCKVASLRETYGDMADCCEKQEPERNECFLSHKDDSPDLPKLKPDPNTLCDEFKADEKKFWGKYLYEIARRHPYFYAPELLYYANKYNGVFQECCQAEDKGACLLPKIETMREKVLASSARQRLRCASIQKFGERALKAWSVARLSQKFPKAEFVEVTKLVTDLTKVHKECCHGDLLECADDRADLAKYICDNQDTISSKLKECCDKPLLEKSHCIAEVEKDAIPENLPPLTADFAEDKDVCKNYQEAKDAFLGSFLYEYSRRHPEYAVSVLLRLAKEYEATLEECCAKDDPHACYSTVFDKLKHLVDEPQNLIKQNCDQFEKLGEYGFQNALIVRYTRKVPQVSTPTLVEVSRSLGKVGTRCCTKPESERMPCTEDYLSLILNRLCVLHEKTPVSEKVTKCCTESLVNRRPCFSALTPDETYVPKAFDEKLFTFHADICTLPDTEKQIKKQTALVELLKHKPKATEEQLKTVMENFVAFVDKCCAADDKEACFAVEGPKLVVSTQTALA

Compound | composite z-score (Albumin (Bos taurus)) | composite Z-score [1] | composite z-score [2] | composite z-score [3] | composite z-score [4] | composite z-score [5] | composite z-score [6] | composite z-score (Sam68 (KHDRBS1)) | composite z-score [7] | composite z-score [8] | composite z-score [9] | composite z-score [10] | composite z-score [11] | composite z-score [12] | composite z-score [13] | composite z-score [14] | z-score [15] | composite z-score (Lefty1) | composite z-score [16] | z-score [17]
O=C1C2C=CC(C(O)C3CCCCC3)N(n3cnnc3)C2C(=O)N1Cc1ccccc1 (stereo not given) | 0.835 | 0.288 (inactive) | 0.341 | -0.0527 | 0.597 | 2.23 | 0.343 | 1.29 | -0.0651 | 0.698 | -0.526 | 1.17 | 0.377 | 0.983 | 1.26 | 0.287 | -1.96 | 1.27 | 1.26 | 1.54 (inactive)
COc1ccc(C(=O)Nc2cccc(CN3C(=O)[C@]4(O[C@H](CC(=O)N5Cc6ccccc6C[C@H]5CO)[C@@H]([Si](C)(C)c5ccc(OC)cc5)[C@@H]4C)c4ccccc43)c2)cc1 | -0.513 | -0.222 (inactive) | 0.0243 | -0.154 | 0.288 | 0.458 | 0.557 | 1.29 | 1.38 | 0.858 | 1.17 | 0.481 | 0.343 | 0.368 | 1.39 | 1.7 | -0.806 | 1.59 | -0.0276 | 0.429 (inactive)
C=CC1c2cc(O)c(OC)cc2CCN1C (stereo not given) | 0.582 | 0.694 (inactive) | -0.136 | -0.126 | 0.886 | -0.0207 | 0.0879 | -0.589 | -0.644 | -1.24 | 0.586 | -1.39 | -0.636 | -0.934 | -0.424 | -0.475 | -0.0592 | -1.23 | 0.356 | -0.0535 (inactive)
CC(C)C(=C=CC[C@H](O)c1ccccc1OCCO)C[C@H](O)COCc1ccccc1 | 0.435 | -0.392 (inactive) | -0.122 | -0.172 | 0.736 | 1.08 | 0.565 | 0.24 | -0.163 | 0.377 | 1.12 | -0.141 | -0.27 | -0.513 | -0.0978 | 0.107 | 0.742 | 0.346 | 0.133 | -0.961 (inactive)
COC(=O)[C@@]1(Cc2ccc(F)cc2)[C@H]2c3cc(C(=O)N4CCCC4)n(CCc4ccccn4)c3C[C@H]2CN1C(=O)c1ccccc1 | 0.634 | 0.191 (inactive) | 0.0488 | 0.186 | 0.852 | 2.13 | 0.233 | 0.0315 | -0.163 | 0.222 | 0.272 | 0.786 | 0.754 | 0.97 | -0.227 | -0.418 | 0.622 | -1.03 | 1.01 | 0.458 (inactive)
